From ChEMBL document CHEMBL4513216, “Probing the Open Global Health Chemical Diversity Library for Multistage-Active Starting Points for Next-Generation Antimalarials” (ACS Infect Dis, 2020)
Hit rate of the full screen: of about 68,000 compounds, about 2,700 (4%) showed an effect of 50% or more. This is one part of a sample in which strong results are shown more often than they occur.

Test system: Plasmodium berghei
Assay: Screen against P. berghei liver stage (PbLuc), transformed with Luciferase, at 2uM
Format: functional, HepG2
Details: tested at 2 uM

Compound | INHIBITION
COC(=O)[C@@H]1Cc2ncn(C(C)C)c2CN1S(=O)(=O)Cc1ccccc1 | 39.18%
c1ccc(CCCN2CCN(CCn3cncn3)CC2)cc1 | 76.6%
CN1CCN(C(=O)c2n[nH]c3c2CN(C2CCOCC2)CC3)CC1 | 36.44%
CCC(=O)c1ccc(OCC(=O)NC(C)c2nnc(C)[nH]2)cc1 (configuration not stated) | -20.29%
CCOC(=O)c1nc(CN2CCC(NC(=O)C(C)C)CC2)cs1 | -3.25%
Cc1nnc(SC2CCN(c3sccc3C#N)C2=O)[nH]1 (configuration not stated) | 6%
O=C1CN(C(=O)c2cccc(OCc3cscn3)c2)CCN1 | -7.02%
Clc1cnccc1NCc1cccc(COC2CCOCC2)c1 | 68.73%
Cc1cc(NC(=O)NC2CCN(C(C)C)CC2)c2ncccc2c1 | -40.76%
Nc1ncccc1C(=O)NCc1ccc(Br)cc1 | 49.69%
Nc1ncc(-c2cccc(NC(=O)[C@@H]3CCCCN3)c2)cn1 | 14.95%
Cc1cc(NCC2CCCO2)cc(=O)n1C (configuration not stated) | -0.15%
c1cnc(NCCCOC2CCOCC2)nc1 | 74.34%
CC(Cn1ccnc1)NC(=O)N(C)Cc1ccsc1 (configuration not stated) | 26.85%
C[C@@H]1CN(C2CCN(c3ccccc3F)CC2)C[C@]1(C)O | 43.44%
COCCN(C)Cc1cc(Cl)ccc1OCC(O)CN1CCCCCC1 (configuration not stated) | -55.56%
O=C(NCCn1cccn1)c1nnc2ccccc2n1 | 7.42%
CC(C)[C@@H]1CN(Cc2cnc(C3CCCCC3)nc2)C[C@H]1N(C)C | -1.57%
CC(C)=CCN1C[C@@H]2CC[C@H]1CN(C(=O)c1ccc3c(c1)OCO3)C2 | 34.98%
CN(CCc1ccccn1)C(=O)C1Cc2ccccc2CN1C (configuration not stated) | 31.78%
OCCOCc1n[nH]c2c1CN(Cc1cccs1)C2 | 52.74%
Fc1cccc(CN2CCOC3(COCCN(CC4CC4)C3)C2)c1 (configuration not stated) | 3.11%

Compound | INHIBITION
CC(C)Oc1ncc(C(=O)N2CCCC(C(=O)O)C2)cc1Cl (configuration not stated) | 0.51%
O=C(c1cccc(C2CCNC2)c1)N1CCC(c2ccncc2)CC1 (configuration not stated) | -0.41%
CNC(=O)CCS(=O)(=O)Cc1cc(Cl)c2c(c1)OCCCO2 | 19%
Cc1ccc(CC(=O)N2CCCCC2c2nc(C)cs2)cn1 (configuration not stated) | -39.92%
COC(=O)CCC(=O)NC1CCCc2cc(OC(F)F)ccc21 (configuration not stated) | -41.81%
CCC(C)NC(=O)CCc1ccc(OCC(F)(F)F)c(OC)c1 (configuration not stated) | 51.94%
CCc1cc(C(=O)N2Cc3ccccc3OC3(CCOCC3)C2)on1 | 14.05%
CC(C)c1cccc(S(=O)(=O)NCCCN2CCC(O)CC2)c1 | -13.21%
CC(C)OCc1ncn2c1CN(CC1CC1)CCC2 | -13.31%
Cc1cccc(CN2C[C@@H]3CN(C(=O)[C@H]4CCCO4)C[C@@H]3C2=O)c1 | 19.64%
O=C(c1cscn1)N1CCC2(CN(Cc3ccsc3)C2)C1 | -27.26%
CCc1cn[nH]c1C1CCCN(C(=O)c2ncoc2C(C)C)C1 (configuration not stated) | 27.85%
CC(C)NS(=O)(=O)c1cc(C(=O)O)cc(-c2ccccc2C#N)c1 | -10.44%
O=C(O)CC(CC(=O)N(Cc1ccsc1)C1CC1)c1cccs1 (configuration not stated) | 1.06%
CC(C)CS(=O)(=O)N1C[C@@H]2C[C@H](C(=O)N3CCOCC3)[C@H](C1)O2 | 15.36%
Cc1noc(C)c1CN1CCC2(CCN(Cc3cccc(F)c3)CC2)C1 | 24.04%
Cc1ccccc1N1CCN(c2ccncn2)C(C)C1 (configuration not stated) | -90.79%
CCc1noc(C)c1C(=O)N1CCCN(Cc2csc(C)n2)CC1 | 16.84%
Cc1cnn(CC2CCCN2CC(=O)Nc2nc(C)cs2)c1 (configuration not stated) | -54.73%
Cc1cc(C(=O)NC(C)Cc2cccc(Cl)c2)n(C)n1 (configuration not stated) | -16.65%
CCN(CCn1cccn1)Cc1nc(-c2ccoc2)oc1C | -16.71%
CSc1c(CC(=O)O)n(C)c2ccccc12 | -18.52%

Compound | INHIBITION
CCCn1nnnc1CN(c1ccc(N2CCOCC2)cc1)C(C)C | 36.28%
CNc1nccnc1C1CCN(C(C)C)CC1 | -5.95%
CN1CCO[C@@H]2CN(C(=O)NCc3ccccc3)CC[C@@H]2C1 | 69.86%
Cc1ccc(-c2nc(CN3CCN(CC(=O)N(C)C)CC3)cs2)o1 | 4.18%
O=C(NCCn1ccc(-c2ccncc2)n1)c1ccc2c(c1)OCO2 | 6.33%
CN1CCC(c2cccc(-c3cccc(C(=O)O)c3)n2)CC1 | -14.73%
CCc1noc(C)c1-c1nc(Cc2cccs2)nn1C1CCN(C)CC1 | 64.9%
COC1CC2(CCN(Cc3nccn3C)CC2)C1 | 52.66%
O=C(Cn1ccc(C(=O)O)n1)Nc1c(Cl)cccc1Cl | 25.07%
CCCNC(=O)c1cc2c(nc1O)CCC(C)C2 (configuration not stated) | 44.39%
O=C(N1CCCC1)N1CCc2onc(COc3cccnc3)c2C1 | 11.79%
CCC(C)c1noc(C2CCN(C(=O)c3cccnc3)CC2)n1 (configuration not stated) | -59.73%
CCc1ncc2c(n1)CN(Cc1nnc(C)o1)CC2 | 59.18%
Cn1[nH]c(C2CC2)c(-c2ccc3c(c2)OCO3)c1=N | 58.6%
CN(CCC#N)C(=O)CN(C1CC1)C1CCc2ccccc21 (configuration not stated) | 63.73%
CC(C)CN1C[C@@H]2CN(S(=O)(=O)c3cccs3)C[C@@H]2C1=O | 29.85%
N#CCCN(C(=O)CN1CCCC1c1ccsc1)c1ccccc1F (configuration not stated) | 73.05%
CC1(C)CCN(S(=O)(=O)N2CCCC(c3cccc(C(=O)O)c3)C2)CC1 (configuration not stated) | 19.04%
CC(CO)NS(=O)(=O)c1cccc(C(C)C)c1 (configuration not stated) | 60.13%
Cn1cccc1C(=O)N1CCC2(CC1)CN(S(C)(=O)=O)c1ccccc12 | 38.64%
CCC1=NOC(CNCc2cnc(-c3ccccc3C)s2)C1 (configuration not stated) | -31.79%
CN1CCCC1c1cccc(Cc2ccc(F)cc2)n1 (configuration not stated) | 16.32%

Compound | INHIBITION
O=C(NCc1nnc2n1CCCCC2)N(CC1CCOC1)C1CC1 (configuration not stated) | -1.21%
O=C(CC1CCN(c2cccnn2)CC1)NC1CCOCC1 | -36.08%
Cc1cc(CN2CCc3nc(-c4ccncc4)nc(O)c3CC2)c(C)s1 | 17.72%
CCCN(CC(=O)OC)C(=O)c1sc(C)nc1C | -1.29%
Cc1noc(C)c1-c1cncc(C2CCCN2Cc2ccncc2)n1 (configuration not stated) | 27.8%
CO[C@@H]1CCC[C@@H](NC(=O)CCCn2cncn2)[C@H]1O | -32.51%
Cc1cc(-c2nnn(CCC(N)=O)n2)ccc1F | 5%
COCCN1CCC2(COCc3c(C)nc(N(C)C)nc32)C1 (configuration not stated) | 54.62%
CCOC(=O)c1n[nH]cc1CN1CCOC(Cc2ccccc2)C1 (configuration not stated) | -30.18%
COc1cccc(OCC(=O)NS(=O)(=O)c2ccc(C)s2)c1 | 51.21%
Cc1cnc(N)c(C(=O)C2CCN(C(=O)c3cnc(C)nc3C)CC2)c1 | 69.08%
Cc1cccc(NC(=O)c2[nH]nc(C(C)C)c2Br)n1 | 80.46%
Cc1ccc(C(=O)N2C[C@H]3CCC[C@@]3(COCC3CCOCC3)C2)o1 | -35.36%
COCC1CC2(CCN(Cc3ccccn3)CC2)CN1c1ncccn1 (configuration not stated) | -23.78%
CN(CCSc1ccccc1)C(=O)c1cn2c(n1)CNCC2 | 54.29%
CCc1noc(CS(=O)(=O)Cc2ccccc2Cl)n1 | 61.32%
O=C(N[C@@H]1CNCCC[C@H]1O)c1ccc(OCCN2CCOCC2)cc1 | 36.99%
CCS(=O)(=O)N1CCOC2(CCCN(c3cccc(C#N)c3)C2)C1 (configuration not stated) | 56.76%
O=C(NCC1CC1)C1CN(C(=O)c2cccs2)CC12CCOCC2 (configuration not stated) | -4.92%
CC(C)c1noc(-c2ccc(NCCCN3CCCC(O)C3)nc2)n1 (configuration not stated) | 22.57%
O=C(c1[nH]nc2c1CCCC2)N1CCC(OCCN2CCCCC2)C1 (configuration not stated) | 8.14%
CCCn1nc2c(cc1=O)CN(CC1CCCCO1)CC2 (configuration not stated) | 28.72%

Compound | INHIBITION
O=C(NCC1CC1)[C@@H]1CCO[C@@H]2CCN(Cc3ccsc3)C[C@H]21 | 28.38%
COCC[C@]1(O)CCN(Cc2nc(C)cs2)C[C@H]1C | -9.15%
COCC1CN(Cc2ccc(OC)cc2)Cc2nn(C)cc21 (configuration not stated) | -62.13%
CC(C)N(C)S(=O)(=O)N1CCCC1C(=O)N1CCSCC1 (configuration not stated) | -36.67%
CCOCC1CN(C(=O)c2cnoc2C)Cc2cn(C)nc21 (configuration not stated) | -10.98%
COCC(=O)N1CCC2(C1)c1ccccc1S(=O)(=O)N2CC1CC1 (configuration not stated) | -11.81%
CCO[C@@H]1CO[C@@]2(CCCN(S(=O)(=O)c3cccnc3)C2)C1 | 27.16%
Cc1cccc2c1ccn2CCC(=O)O | 4.39%
Cc1cnc(N2CCCC3(COCCN(c4ccc(C)nn4)C3)C2)nc1 (configuration not stated) | 20.21%
O=C(CCc1cccc(Cl)c1)NS(=O)(=O)Cc1ccon1 | 41.05%
O=S(=O)(Cc1ccccc1CN1CC[C@H](CO)[C@H](O)C1)c1ccccc1 | 48.21%
NC(=O)C(NC(=O)CSCc1ccc(Cl)s1)c1ccccc1 (configuration not stated) | 28.04%
COc1cc2c(cc1CN1CCn3c(CO)nnc3C1)CCC2 | 16.14%
COCC(=O)N1CCC2(CCN(Cc3ccc(C)cc3)CC2)CC1 | -4.2%
CS(=O)(=O)c1ccc(C(=O)N2CCCC(n3cncn3)C2)o1 (configuration not stated) | -15.41%
COc1ccc(CCC(=O)N(C(C)C)C2CCOCC2)cc1 | 20.76%
CC(C#N)CNS(=O)(=O)c1ccc(Br)c(F)c1 (configuration not stated) | 64.21%
COC(=O)C(c1cc(F)ccc1F)N(C)C(=O)c1cnc(C)cn1 (configuration not stated) | 60.09%
Cn1cc(C(=O)NCc2ccc(N3CCCC3)nc2)ccc1=O | -0.05%
